# Compounds with a hit are over-represented: about 2.6% of the library has one in this group of screens.
# CRFR2-BP antag – blocks CRF-induced signaling of the CRF-BP/CRF-R2 complex; HEK293 CRF-R2/CRF-BP, CRF-induced calcium fluorescence; inhibition, % at 11.8 µM; 350,000 tested, 0.59% active; AID 588475;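 active = inhibition of the ligand-induced calcium signal above about 50% at the single tested concentration, limit read from the data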
# PHOSPHO1 block – blocks human PHOSPHO1 phosphatase activity; recombinant PHOSPHO1, absorbance phosphatase assay; inhibition, % at 13.3 µM; 290,000 tested, 1.1% active; in the data active = inhibition above about 60%
# Target sequence (Q8TCT1 whole entry, looked up): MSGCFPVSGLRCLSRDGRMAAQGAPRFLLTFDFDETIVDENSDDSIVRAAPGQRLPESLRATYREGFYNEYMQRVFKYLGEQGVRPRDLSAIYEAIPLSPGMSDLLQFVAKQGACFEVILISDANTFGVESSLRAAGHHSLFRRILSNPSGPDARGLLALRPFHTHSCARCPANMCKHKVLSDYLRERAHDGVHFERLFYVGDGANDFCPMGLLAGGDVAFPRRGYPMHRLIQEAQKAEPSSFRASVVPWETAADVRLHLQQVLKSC
# PABP polyA inh – blocks human PABP binding to poly(A) RNA | P11940 | fluorescence polarization | inhibition, % at 35 µM | 290,000 tested, 1% active | AID 2014;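 also: calls also rest on retests at 20 µM and on dose response follow-up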
# MLLE-PAM2 inh – inhibitors of microRNA-mediated deadenylation, human PABP1 MLLE binding; AID 588489; inhibition, % at 20 µM; P11940; GST-MLLE / FITC-PAM2 fluorescence polarization; 360,000 tested, 0.36% active; in the data active = inhibition above about 35%, passing the limit was not always enough;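 also: plate controls were DMSO wells with GST-MLLE for no effect and wells lacking GST-MLLE protein for full effect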
# eIF4H inh – inhibitors of RNA binding by human eIF4H | Q15056 | inhibition, % at 35 µM | AID 2012 | 290,000 tested, 0.94% active | eIF4H fluorescence polarization binding assay;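 also: calls also rest on retests at 20 µM and on dose response follow-up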
# An asterisk follows results filed as active; u = inconclusive; x = no result given; + = active, no number; ! = not confirmed by another sample. Unless noted, no rule for the calls is given here.
SMILES,CRFR2-BP antag,PHOSPHO1 block,PABP polyA inh,MLLE-PAM2 inh,eIF4H inh
CC(=O)Nc1cc(-c2cccc(F)c2)cn2c(-c3ccc(S(C)(=O)=O)cc3)cnc12,x,x,x,-16.7,x
COCCn1c(SCC(=O)c2ccc(Cl)cc2)nnc1C(C)C,8.2,75.1*,6.5,26.7,0.6
CCOc1cc(C2C3=C(CCCC3=O)N(CC(=O)O)C3=C2C(=O)CCC3)ccc1OC,-5.5,9.7,7.3,60.1*,5.8
N#Cc1c(NC(=O)C2CC(c3ccccc3O)=NO2)sc2c1CCC2 (stereo not drawn),-7.8,-27.1,-11.5,39.7*,-3.6
CCOC(=O)N1CCN(C(=O)Nc2sc3nc4n(c(=O)c3c2C)CCC(C)CC4)CC1 (stereo not drawn),-11.0,73.8*,-5.7,5.5,-3.4
O=C(O)CSc1cccc[n+]1[O-],-2.7,-2.3,-0.4,5.0,0.7
S=C(NC1CCCCC1)N1CCN(C2CCCCC2)CC1,-7.0,-0.9,4.6,-110.0,0.8
Cc1cccc(NC(=O)COC(=O)CN2C(=O)C3CCCCC3C2=O)c1C (stereo not drawn),-23.9,x,x,1.6,x
CCOc1ccc(N/C=C/C(=O)c2ccc(OC)cc2)c([N+](=O)[O-])c1,-13.7,-67.7,6.5,49.2*,12.8
Cc1cccc(C)c1NC(=O)c1ccc(-c2ccc(Cl)cc2Cl)o1,24.0,-2.1,-4.7,-3.0,-3.5
Cc1ccc(Sc2ccc(CO)cc2[N+](=O)[O-])cc1,50.8*,34.1,15.2,-11.9,5.2
CCN(c1c(C)n(C)n(-c2ccccc2)c1=O)S(C)(=O)=O,-10.3,-3.3,1.4,52.0*,6.6
Cc1c(OC(C)C(=O)NC(Cc2c[nH]c3ccc(O)cc23)C(=O)O)ccc2c1oc(=O)c1ccccc12 (stereo not drawn),-2.6,18.7,64.4*,6.9,81.2*
COc1ccccc1OCC(=O)NNC(=O)c1cnccn1,55.7*,12.8,-6.8,2.2,0.9
O=C(Nc1ccc(F)cc1F)c1noc2c1CCC2,5.3,-21.3,44.6*,13.5,85.0*
CC1(C(=O)NCCC#N)CCN1C(=O)C1(c2ccccc2)CCCC1 (stereo not drawn),x,x,x,-7.9,x
CCN(CC)c1ccc(N=Cc2ccc([N+](=O)[O-])o2)cc1,-0.6,7.4,1.4*,-16.9,71.5*
CC(N)c1csc(Nc2ncccn2)n1 (stereo not drawn),x,x,x,3.4,x
CC1OC(CC(=O)O)CC2=C1C(=O)c1c(O)cccc1C2=O (stereo not drawn),-62.1,x,x,29.8,x
O=C(COc1ncnc2ccc(Br)cc12)N1CCOCC1,5.8,15.4,66.3*,-10.3,1.0*
N=C1/C(=C\c2ccc(-c3ccc(C(=O)O)cc3)o2)C(=O)N=C2SC=C(c3ccccc3)N12,-11.4,-131.4,46.0,-109.0,69.5*
COc1ccc(-c2c3c([nH]c(=S)c2C#N)CCC3)cc1,6.5,55.1,16.2,15.8,5.4
Nn1c(Cc2cccc3ccccc23)nnc1SCC(=O)NC1CCS(=O)(=O)C1 (stereo not drawn),-9.2,90.3*,7.0,-91.6,12.9
COc1ccc(C(=O)NCc2ccc3c(c2)cc(C)n3C)cc1OC,3.6,32.0,-8.7,27.9,24.8
CCOC(=O)c1ccccc1N/C=C1\CCCC1=O,0.7,93.8*,3.8,-56.8,5.2
SMILES,CRFR2-BP antag,PHOSPHO1 block,PABP polyA inh,MLLE-PAM2 inh,eIF4H inh
COc1cccc(C2CC(=O)N3CN(c4ccccc4F)CSC3=C2C#N)c1 (stereo not drawn),46.5,28.8,49.5,-4.8,20.1
CCN(CC)CCn1c(=S)[nH]c2ccc(Cl)cc2c1=O,-9.0,78.3*,-3.1,-44.3,3.6
COC(=O)c1ccc(Cl)c(NC(=O)CN(c2ccccc2)S(=O)(=O)c2ccc(OC)cc2)c1,-31.2,-6.4,3.6,-9.3,-9.5
O=C(NC(Nc1ncc(S(=O)(=O)c2ccc([N+](=O)[O-])cc2)s1)(C(F)(F)F)C(F)(F)F)c1ccc(Cl)cc1,62.2*,38.0,6.1,8.1,-1.7
NC(=O)c1cccc(-c2ccnc3c2CC(C(=O)NCCc2ccccc2)O3)c1 (stereo not drawn),x,x,x,-9.0,x
CN1CCN(c2c(F)cc3c(=O)c(C(=O)O)cn4c3c2SCC4)CC1,-13.0,-5.8,60.6*!,7.8,97.0*!
COc1cccc(NC(=O)CN(C)CC(=O)NCc2ccco2)c1,-3.4,x,x,-19.1,x
CC1(C)CC(N2CCN(c3ccccc3)CC2)=CC(=[N+]2CCCC2)C1,-2.5,85.5*,38.4,-131.1,1.6
COC(=O)c1ccc2c(c1)S(=O)(=O)NC(=NCc1ccco1)S2,9.2,75.3*,7.3,10.0,3.4
C[C@@H]1CN([C@@H](C)CO)S(=O)(=O)c2ccc(-c3ccccc3)cc2O[C@@H]1CN(C)Cc1ccccc1C(=O)O,8.9,x,x,-2.9,x
O=C(O)c1cc(S(=O)(=O)N2CCOCC2)c[nH]1,7.4,x,x,0.4,x
CCOC(=O)C1CCN(C(c2cc3ccc(C)c(C)c3[nH]c2=O)c2nnnn2C2CCCCC2)CC1 (stereo not drawn),4.0,86.5*,30.1,-44.5,-4.0
COC(=O)C(CC(=O)c1ccc(Cl)cc1)c1ccccc1 (stereo not drawn),-16.2,x,x,-6.5,x
CCN(CC)S(=O)(=O)c1cccc(C(=O)Nc2ccc3c(c2)OCO3)c1,54.8*,19.0,1.3,10.4,0.0
Oc1ccc(-n2cccc2/C=N/n2cnnc2)cc1,-24.6,32.8,-10.0,-25.8,-11.0
O=C(/C=C/c1ccco1)Nc1cccc(C(=O)Nc2ccccc2C(=O)O)c1,13.3,18.9,74.0*,-19.8,88.6*
O=C(NCC1CCCO1)c1nn2c(C(F)(F)F)cc(-c3ccco3)nc2c1Cl (stereo not drawn),-1.3,14.7,-2.5,60.2,2.3
O=c1[nH]c2ccc(NC(=S)Nc3ccc(Cl)cc3Cl)cc2[nH]1,3.8,39.7,9.0,34.9,1.2
O=C(NCCO)c1nc(C(=O)c2ccc(Cl)cc2)c2ccccc2n1,71.1*,x,x,7.6,x
CNc1ccc(Br)cc(C(=O)/C=C/c2cccc(OC)c2)c1=O,1.7,7.8,+,-63.3,80.5*
CN(Cc1cccc(Cl)c1)C(=O)C1CCC(=O)N(C2CC2)C1 (stereo not drawn),80.6*,-3.2,-2.8,-2.9,0.4
COc1ccc(NC(=O)C2(C)Cc3c(-c4cccc(NC(C)=O)c4)ccnc3O2)cn1 (stereo not drawn),x,x,x,22.4,x
O=C(Nc1ccnn1C1CCN(C(=O)c2cccnc2)CC1)c1cccc(F)c1,2.0,x,x,-13.4,x
CO/N=C(\C(=O)N[C@@H]1C(=O)N2C(C(=O)O)=C(COC(N)=O)CS[C@H]12)c1ccco1,-0.8,-3.8,118.4*,19.0,5.6*
O=C(Nc1nnc([C@@H]2C[C@H](O)[C@@H](CO)O2)s1)NC(c1ccccc1)c1ccccc1,x,x,x,3.1,x
SMILES,CRFR2-BP antag,PHOSPHO1 block,PABP polyA inh,MLLE-PAM2 inh,eIF4H inh
O=C(NCc1csc(-c2cccs2)n1)c1cccc(Cl)c1,-0.7,20.3,1.0,-12.6,-5.8
O=C(CSc1nc(O)c(Cc2ccccc2)c(=O)[nH]1)c1ccccc1,8.5,11.7,5.1,40.7*,5.3
C=C1C(=O)N(C)CCC1C(CC)C(=O)OC (stereo not drawn),-14.5,x,x,5.2,x
O=[N+]([O-])c1cccc(COc2ccc(CN3CCCC3)cc2)c1,-14.8,x,x,-9.7,x
CC(C)Oc1ccc(CN=C(N)N=C(N)N)cc1Cl,-3.4,6.6,118.6*,-21.2,+
O=C(NC1CCCCC1)N(c1ccccc1)c1nnc(-c2cccc([N+](=O)[O-])c2)s1,-5.5,x,x,17.1,x
C[C@H]1CNC(=O)c2c(C(=O)N3CCN(C(=O)OC(C)(C)C)CC3)ncn21,x,x,x,-16.6,x

# Source: PubChem BioAssay (Sanford-Burnham Center for Chemical Genomics)
